Experimental data: publication PMC13494018
Values without a mark were called inactive. No rule for the calls is given here.

B1: design_596_3e5f537c-0703-45f0-993f-ff416531349a_2330_dldesign_0_cycle1_af2pred (protein)
chain: EEALKKAEERYEKYGKKALELAEKVGLKEEVEEGIKDPSKMPEVIKKLEELGEENPEVRKDAYLAASYLQRAQQAYETKKKIEAA
B2: design_596_3e5f537c-0703-45f0-993f-ff416531349a_566_dldesign_0_cycle1_af2pred (protein)
chain: DKLVEEAKKAAEEAEKLLDKAIKVSPKAAAEAATAYALYENALSAAESGSATEEEVKAQLEKGKEKLKKAKEIMKKEEEKK
B3: design_596_3e5f537c-0703-45f0-993f-ff416531349a_1329_dldesign_0_cycle1_af2pred (protein)
chain: MEASEELRKAIKYARELGEKGTEEHKKLAAEAVFYASSDPEKAIALLKEVAKDPKVKELAEKAIEHIKKLAEL
B4: design_596_3e5f537c-0703-45f0-993f-ff416531349a_2235_dldesign_0_cycle1_af2pred (protein)
chain: GLYEEAKKEAKEAFSYGIAYLSAVSAKDPSLAPEAEKELEEAFEKVEKALKDAKSGKNPEKALKEIKEIRDEWKEKLKEARA
B5: design_596_3e5f537c-0703-45f0-993f-ff416531349a_2079_dldesign_0_cycle1_af2pred (protein)
chain: MEKEELQRRLKETAEKLAEKHPEAAPAARLVIRVGEKANAEEVRKLLELTEKALGENWKEYAAEATEYAVEIEADILVKELK
B6: design_596_3e5f537c-0703-45f0-993f-ff416531349a_2173_dldesign_0_cycle1_af2pred (protein)
chain: SELKDLLSEAERARHKAEAIATRAKELAKYDPKEAKKIADEAKKVAEEAKKAAELAEKDPEKGKEAIKKVKEKVKKLEKKVKALEKKV
B7: design_597_f3dcd2b3-c7aa-4b15-88bc-bbb8d01a18cd_601_dldesign_0_cycle1_af2pred (protein)
chain: SKAEEKAKELEEKLKKAEELAKKDPKKGAKYAKEIAKEARKAGKETGETEKFAKIADKAYQIAAEAEFKAK
B8: design_596_3e5f537c-0703-45f0-993f-ff416531349a_512_dldesign_0_cycle1_af2pred (protein)
chain: DADTIRAASKALKAAGKDPKTAPLAKEAKEALFKGLEYENKDPKKAAEYYKKAAELLRKLAEKAEAKEELLKVAEELEKKAEELKKK
B9: design_596_3e5f537c-0703-45f0-993f-ff416531349a_1299_dldesign_0_cycle1_af2pred (protein)
chain: MSKKLTEALSAFNKAAAAAAKLIDEEAKKDPKKAAEVKKLLAKAVYEIDNPEKAAAYLEAAAKAATDAATKAELNAAAAEAKKLGEL
B10: design_596_3e5f537c-0703-45f0-993f-ff416531349a_1563_dldesign_0_cycle1_af2pred (protein)
chain: AEKHLKEAKKLAEEAKKLAEEAEKDPSTAPEKAKKAEEAARKAREEAKKAAEADPSVAPEAAKAAQEAYEARAVAEAVANRYLK
B11: design_596_3e5f537c-0703-45f0-993f-ff416531349a_1686_dldesign_0_cycle1_af2pred (protein)
chain: MDEEIKKKAIEIAQKALEAAAEYEAKAIRTGDEESKKKAEELRELAKKIREALKEGNIEEAKKYAEKAKKLIEEA
B12: design_596_3e5f537c-0703-45f0-993f-ff416531349a_2087_dldesign_0_cycle1_af2pred (protein)
chain: MAEKLVEKAKAEMKKLVEEAKKGNPEEARKIRKEIIEKGKKALEEADTEEKKKAAEEIKKIAYKAVEEVLEAYGELLVK
B13: design_596_3e5f537c-0703-45f0-993f-ff416531349a_2018_dldesign_0_cycle1_af2pred (protein)
chain: AAEKKAKAEAKKIVEEAAKIAKEKGYDEGMKYAYKASKELAEKYGKEYGAKAFEEAVDAIGDELAKKVKE
B14: design_597_f3dcd2b3-c7aa-4b15-88bc-bbb8d01a18cd_570_dldesign_0_cycle1_af2pred (protein)
chain: NAIKKEVEEHLAKAEEYTAKAIETASDPEKFKEYFEKMREEFGKALKAAKADPELKKLAEDKLMEAQMKVTEAKGEAARKKNN
B15: design_596_3e5f537c-0703-45f0-993f-ff416531349a_778_dldesign_0_cycle1_af2pred (protein)
chain: AAAEEEKEQKEKLEEVKELAKKMVEEVKEYAKKTTVEEAKKYLDEKKKELFKYAREKVGYEGVEEAVEAYGEARTAILKLEKN
B16: design_597_f3dcd2b3-c7aa-4b15-88bc-bbb8d01a18cd_271_dldesign_0_cycle1_af2pred (protein)
chain: DEAKKKAAEELAEAYEYVAEALALGKKTNEEAKKLAKEAKEEFKKYRDKAKALYKAGNYEEAYKEAKKAYEESKKKLEEIKKIAE
B17: design_596_3e5f537c-0703-45f0-993f-ff416531349a_508_dldesign_0_cycle1_af2pred (protein)
chain: KEKIQKEGLKEIEKIAEEGIKEAKKYAEEGKYEEAKKIAKEALEKMREKAKELGEKVGEEAQKQGAKIIQKAREELSEYVQKAKLKK
B18: design_596_3e5f537c-0703-45f0-993f-ff416531349a_642_dldesign_0_cycle1_af2pred (protein)
chain: SLEENYELAKRVAEAAKEAGKEAKKAGPELAPIGEKAEKEAKELLKEAELAYKDPSYIPEAGKEAQKALEAKAEADWAIAQYK
B19: design_596_3e5f537c-0703-45f0-993f-ff416531349a_1289_dldesign_0_cycle1_af2pred (protein)
chain: MNDALAAESYGEGLVEDAEKEAKEAIEKGASPEELKKVAKKARERAERVRRYAERRAKEAENSEEVLAAGEKAVKKLEEIAKELEKAA
B20: design_597_f3dcd2b3-c7aa-4b15-88bc-bbb8d01a18cd_98_dldesign_0_cycle1_af2pred (protein)
chain: AERVEAAGKIALARIDKAGKGTKEELAVASAQAMALVGVTAGASDEEIDAMVDKVEAAAKGANPVADAKKVLTAAIKELAAK
B21: design_597_f3dcd2b3-c7aa-4b15-88bc-bbb8d01a18cd_323_dldesign_0_cycle1_af2pred (protein)
chain: EEVEKKLKELAEKVKKAKELAEKDPEKGIELAKEAIKEAQKLGKEADEETKKKLAEVAEEAVEVRFEALEKLVKS
B22: design_597_f3dcd2b3-c7aa-4b15-88bc-bbb8d01a18cd_627_dldesign_0_cycle1_af2pred (protein)
chain: MYKELAENYRKGVRALSRRYRLRAELDPAKAAEYGAEATRERDKLFNASPEEVKKAAEEWAKEEAAVAAEAAALAAAA
B23: design_596_3e5f537c-0703-45f0-993f-ff416531349a_1315_dldesign_0_cycle1_af2pred (protein)
chain: SITYKNKALAYLEAAKHALEVAKKNVGDLEKVKKAYEQAKKFVEKALEYASKVTPEFLAEAKAESEKILAEMEKVLKEAE
B24: design_596_3e5f537c-0703-45f0-993f-ff416531349a_1052_dldesign_0_cycle1_af2pred (protein)
chain: GEEKLKEAKKEAEKKLEELKKKGKEVGPEAVKIVEKAKERIEKKYKEAEKMKNKEAGALSFEEFAKDAIEAAKKQIEKLAKEKA
B25: design_596_3e5f537c-0703-45f0-993f-ff416531349a_1970_dldesign_0_cycle1_af2pred (protein)
chain: DEEEKEKKLEEARKAKDEAEEALDKAMEKASPEEALELLEEYRKVSKEAQKLVKEEGVEGAAEAAKLLKEQKKYFEEKYKEL
B26: design_596_3e5f537c-0703-45f0-993f-ff416531349a_1302_dldesign_0_cycle1_af2pred (protein)
chain: KEKLIEEAKKEAKEVVEKAKAILKSKAKEGKLEEGIKEAANLLQEFQQKLTEISFENPEVKEDMEKIFKEARDELKAEIEAAKAA
B27: design_597_f3dcd2b3-c7aa-4b15-88bc-bbb8d01a18cd_430_dldesign_0_cycle1_af2pred (protein)
chain: AVKEKLERAKKYAEETKKLAKELKKNPKFKKTAEEIEKEAEKVLEEAKKAAEKGDAEAVGEKATELRVLKTAAEQLLKAAK
B28: design_596_3e5f537c-0703-45f0-993f-ff416531349a_533_dldesign_0_cycle1_af2pred (protein)
chain: SAITEQNKKEALAERAKHVGEAAVKQAKAHAGDVAYIEKLQKQALEAGKKANEEGKKAAEAAAKEIAKIAAQAKAAK
B29: design_596_3e5f537c-0703-45f0-993f-ff416531349a_2102_dldesign_0_cycle1_af2pred (protein)
chain: AEAVAEEMLARIEEARDALTAADPTLADIADSIADAAKERMRAAAAEGRAEEVAEVGERAVRTLEHLAKLAK
B30: design_596_3e5f537c-0703-45f0-993f-ff416531349a_1819_dldesign_0_cycle1_af2pred (protein)
chain: HAATVKAVAAEAKELAEEKIKAMKENAKDEEGIKLAVNSMKRFADNDAKLGPEAGAAAKAEYEKVEKAAKEIIKEAKA
B31: design_596_3e5f537c-0703-45f0-993f-ff416531349a_666_dldesign_0_cycle1_af2pred (protein)
chain: SEEGKKKVEEAKKRAEKAKKKAKEAIKKSKEEGKAAVYSLLGIAESFKLLAKAMAKTDPEAGKKIKEVAEEAEKKAKELLEEVEK
B32: design_597_f3dcd2b3-c7aa-4b15-88bc-bbb8d01a18cd_362_dldesign_0_cycle1_af2pred (protein)
chain: AAEKAKKAADAFRAIAKAAKLALEDPEKGAAAIQAAVDAAKKESPEIAPYVAAVAEEKLAAVKAKLAAAAAA
B33: design_596_3e5f537c-0703-45f0-993f-ff416531349a_1683_dldesign_0_cycle1_af2pred (protein)
chain: EEEKRREAAERLRELAKKALEDVENAPEYLEEAAREAEKVGDYTTAVLLEQLAEDVRKASPEEAVKFVRAGAERALRSAERLL
B34: design_596_3e5f537c-0703-45f0-993f-ff416531349a_2108_dldesign_0_cycle1_af2pred (protein)
chain: DAVKKAAEEGKERVRRRAEREKKRVTPEARPEIEKAEEKGVKKVEEAAKGTVKEVANAAQEGITEVIEVGAENKIKA
B35: design_597_f3dcd2b3-c7aa-4b15-88bc-bbb8d01a18cd_63_dldesign_0_cycle1_af2pred (protein)
chain: GEAKAEELIKKAKEALREFAETGSLEALDKAEEYAEEISKFTPEVRAKAAEELEKVGEEGSPAARAVAKNLADYLK
B36: design_596_3e5f537c-0703-45f0-993f-ff416531349a_2320_dldesign_0_cycle1_af2pred (protein)
chain: KKVEELKKKMLEELEKIIEIAKTLPPEEAERLITFAKAARERGEKKGVRGLAKAALNVAFEASKYEETKEAAEKLEELANEIIKLT
B37: design_596_3e5f537c-0703-45f0-993f-ff416531349a_988_dldesign_0_cycle1_af2pred (protein)
chain: VEKVAKEAKKAAKEARKEAKKTKDGKAAQELLEAASEAEGYAILAEKDPKYAPKAKEAAKKAKELVEKVKKE
B38: design_597_f3dcd2b3-c7aa-4b15-88bc-bbb8d01a18cd_135_dldesign_0_cycle1_af2pred (protein)
chain: MLTVMQAADIIIDKGAEEAKKAMVETALDVAKKYGIEAGRKAARTLSRIFKNAYGEEEGKEAEKEVLEALEKLEKE

Target: VTCN1, Q7Z7D3
Sequence (Q7Z7D3 whole entry): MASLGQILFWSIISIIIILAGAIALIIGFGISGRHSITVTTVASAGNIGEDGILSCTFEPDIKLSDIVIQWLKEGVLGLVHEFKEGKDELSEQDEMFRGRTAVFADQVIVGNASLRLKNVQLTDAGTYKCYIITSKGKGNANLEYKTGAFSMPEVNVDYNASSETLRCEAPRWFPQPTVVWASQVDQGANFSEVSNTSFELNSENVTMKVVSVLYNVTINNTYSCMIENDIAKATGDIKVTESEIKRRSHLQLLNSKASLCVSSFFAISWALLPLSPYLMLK

Binder | binding in a display sort
B1 | not found
B2 | not found
B3 | not found
B4 | not found
B5 | not found
B6 | not found
B7 | not found
B8 | not found
B9 | not found
B10 | not found
B11 | not found
B12 | not found
B13 | not found
B14 | not found
B15 | not found
B16 | not found
B17 | not found
B18 | not found
B19 | not found

Binder | binding in a display sort
B20 | not found
B21 | not found
B22 | not found
B23 | not found
B24 | not found
B25 | not found
B26 | not found
B27 | not found
B28 | not found
B29 | not found
B30 | not found
B31 | not found
B32 | not found
B33 | not found
B34 | not found
B35 | binds (active)
B36 | not found
B37 | not found
B38 | not found
